In ChEMBL document CHEMBL1201862, “PubChem BioAssay data set” (2004) one finds Potency data, which are given here for two molecules.

About 1,200 (0.92%) of roughly 130,000 compounds were called active. Another 3% or so got no clear call; they are omitted. The calls are words filed in the database; no cut-off is given here. The sample as a whole holds a higher share of actives than the screen did.

The target of the test is Cellular tumor antigen p53 (Homo sapiens) (UniProt P04637). Nature of the test: qHTS Screen for Compounds that Selectively Target Cancer Cells with p53 Mutations: Cytotoxicity of p53ts Cells at the Permissive Temperature. [Related pubchem assays: 902 ]. The format is functional. On the technique in general: Quantitative high-throughput screening tests each substance at several concentrations.
Cellular tumor antigen p53 (Homo sapiens), sequence (P04637 whole entry, looked up): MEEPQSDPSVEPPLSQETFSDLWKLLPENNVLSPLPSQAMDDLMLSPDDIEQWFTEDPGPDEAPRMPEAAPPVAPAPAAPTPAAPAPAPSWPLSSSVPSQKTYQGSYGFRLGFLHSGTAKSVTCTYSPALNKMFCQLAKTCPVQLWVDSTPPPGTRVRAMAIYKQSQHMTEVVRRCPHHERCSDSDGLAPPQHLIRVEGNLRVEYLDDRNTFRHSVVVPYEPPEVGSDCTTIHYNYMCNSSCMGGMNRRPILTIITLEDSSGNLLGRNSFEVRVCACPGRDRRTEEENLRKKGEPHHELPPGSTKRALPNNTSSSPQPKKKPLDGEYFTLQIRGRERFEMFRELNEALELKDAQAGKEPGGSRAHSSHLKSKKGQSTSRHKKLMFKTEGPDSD
For `COc1ccccc1/C=C/C(=O)c1cccs1`, the Potency was 10 µM (active). As for `O=C(/C=C/c1ccc(Cl)cc1)c1cccs1`, the figure is 15.8 µM (active).
